Active and inactive are the calls of the source.

One experiment deals with Albumin (Bos taurus) (UniProt P02769). As to the kind of experiment: compounds binding labelled BSA control protein – biochemical, small-molecule microarray, Alexa647 label, 635/667 nm fluorescence, artefact control for SMM control protein annotation, profiling panel (AID 1118).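 Note: score merges 667 nm emission intensity and signal-to-noise per printed compound spot.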 The conditions noted are these: BSA-A647 binding, fluorescence 635 nm, higher = more signal.
Sequence of Albumin (Bos taurus) (P02769 whole entry, looked up): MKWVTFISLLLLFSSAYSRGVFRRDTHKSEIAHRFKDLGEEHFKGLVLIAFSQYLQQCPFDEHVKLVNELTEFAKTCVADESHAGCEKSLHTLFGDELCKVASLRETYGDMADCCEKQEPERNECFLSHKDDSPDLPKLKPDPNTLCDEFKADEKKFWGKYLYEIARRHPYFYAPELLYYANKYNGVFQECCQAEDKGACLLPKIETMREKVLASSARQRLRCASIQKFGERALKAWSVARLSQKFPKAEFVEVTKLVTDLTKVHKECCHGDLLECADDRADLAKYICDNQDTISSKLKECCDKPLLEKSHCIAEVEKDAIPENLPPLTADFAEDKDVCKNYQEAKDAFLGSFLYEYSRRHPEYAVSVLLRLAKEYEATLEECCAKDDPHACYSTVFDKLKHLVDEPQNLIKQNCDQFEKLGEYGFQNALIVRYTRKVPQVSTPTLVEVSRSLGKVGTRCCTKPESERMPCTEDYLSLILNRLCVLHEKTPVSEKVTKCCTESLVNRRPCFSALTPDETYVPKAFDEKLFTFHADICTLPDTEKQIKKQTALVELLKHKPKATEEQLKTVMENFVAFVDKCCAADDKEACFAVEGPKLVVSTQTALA
A short description of experiment [1]: probe aXIP binding to arrayed compounds – biochemical, NeuroSMM set, 635/667 nm fluorescence, primary screen (AID 1119).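 Note: probe is the protein aXip251-270 applied at 1 µg/mL to compound-printed slides; binding of probe to printed compounds measured as 667 nm fluorescence plus signal to noise.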 The conditions noted are these: small-molecule microarray, higher = more signal, called active from +8 up or from −8 down.
The nature of experiment [2]: probe aNOTCH3 binding on compound microarray – biochemical, small-molecule microarray, 635/667 nm fluorescence, primary screen (AID 1120).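 Note: probe is a biotin-tagged antibody raised against NOTCH3 rather than NOTCH3 protein; score merges spot fluorescence near 667 nm with spot signal to noise.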 As to conditions: higher = more signal.
Experiment [3] in a line: probe aNOTCH2 binding on compound microarray – biochemical, small-molecule microarray, 635/667 nm fluorescence, primary screen (AID 1121).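 Note: score merges feature fluorescence read at 667 nm with its signal to noise.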 As to conditions: higher = more signal.
Experiment [4] addresses Carbonic anhydrase 2 (Homo sapiens) (UniProt P00918). Put plainly: compounds binding carbonic anhydrase 2 – biochemical, small-molecule microarray, Alexa647-labelled CAII, profiling panel (AID 1122). The conditions noted are these: CAII-A647 binding fluorescence, higher = more signal.
Experiment [5] is described as follows: COS7 lysate on small-molecule microarray, probe aHis, 635 nm (AID 1123).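 Note: z-score combines 667nm fluorescence intensity with signal-to-noise per printed compound spot.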 As to conditions: COS7 cell lysate, fluorescence, higher = more signal.
The nature of experiment [6]: probe aLAP1 signal on lysate-treated microarray – cell lysate, small-molecule microarray, COS7 lysate, primary screen (AID 1124).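 Note: lysate comes from COS7 cells expressing LAP1 and is applied at 0.3 µg/mL; score merges spot fluorescence near 667 nm with signal-to-noise over triplicate slides.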 The conditions noted are these: probe aLAP1, fluorescence, higher = more signal.
The subject of the next experiment is Sam68 (KHDRBS1). As to the kind of experiment: compounds binding KHDRBS1 protein – biochemical, small-molecule microarray, 635 nm fluorescence, primary screen (AID 1125).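 Note: score merges 667 nm channel intensity with signal to noise over triplicate slides.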 The conditions noted are these: higher = more signal.
Experiment [7] has as its system Chordin-like protein 2 (CHRDL2). As to the kind of experiment: compounds binding chordin-like 2 – biochemical, small-molecule microarray, 635 nm fluorescence, primary screen (AID 1126).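 Note: printed compound slides probed with Chrdl2 protein at 4 µg/mL for 1 h at 4 C; score merges 667 nm emission intensity with signal to noise over three replicate slides.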 The conditions noted are these: fluorescence 635 nm, higher = more signal.
The target in experiment [8] is Concanavalin-A (Canavalia ensiformis) (UniProt P02866). Put plainly: compounds binding concanavalin A lectin – biochemical, small-molecule microarray, Alexa647 label, 635 nm, artefact control for SMM control protein annotation, primary screen (AID 1127).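 Note: z combines 667 nm emission intensity with signal-to-noise across three replicate slides.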 The conditions noted are these: ConA-A647 binding fluorescence, higher = more signal.
Sequence of Concanavalin-A (Canavalia ensiformis) (P02866 whole entry, looked up): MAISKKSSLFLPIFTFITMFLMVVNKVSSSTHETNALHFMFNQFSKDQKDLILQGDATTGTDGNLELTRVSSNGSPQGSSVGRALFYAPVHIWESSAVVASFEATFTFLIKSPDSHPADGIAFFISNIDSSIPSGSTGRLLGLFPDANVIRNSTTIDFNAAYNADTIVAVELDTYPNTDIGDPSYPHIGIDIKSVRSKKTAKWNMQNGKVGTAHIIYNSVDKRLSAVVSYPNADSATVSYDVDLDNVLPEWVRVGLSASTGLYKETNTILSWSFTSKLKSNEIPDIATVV
Experiment [9] can be described thus: compounds binding Alexa647 anti-His antibody – biochemical, small-molecule microarray, 635 nm fluorescence, artefact control for SMM control protein annotation, primary screen (AID 1128).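 Note: score merges feature fluorescence with signal-to-noise for each printed compound spot.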 The conditions noted are these: higher = more signal.
Experiment [10] concerns Human papillomavirus type 1a E7 protein (residues 1-88). As to the kind of experiment: HPV1a E7 small-molecule binders, primary screen, biochemical, small-molecule microarray, residues 1-88, 635 nm (AID 1129). As to conditions: small-molecule microarray binding, fluorescence 635 nm; higher = more signal.
Experiment [11] deals with Focal adhesion kinase 1 (Homo sapiens) (UniProt Q05397). Put plainly: PTK2 protein binding on printed compound slides – biochemical, small-molecule microarray, 635/667 nm fluorescence, BSA, DTT, primary screen (AID 1130).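 Note: composite of spot emission at 667 nm and signal to noise over triplicate slides.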 The conditions noted are these: 635 nm fluorescence, higher = more signal.
Sequence of Focal adhesion kinase 1 (Homo sapiens) (Q05397 whole entry, looked up): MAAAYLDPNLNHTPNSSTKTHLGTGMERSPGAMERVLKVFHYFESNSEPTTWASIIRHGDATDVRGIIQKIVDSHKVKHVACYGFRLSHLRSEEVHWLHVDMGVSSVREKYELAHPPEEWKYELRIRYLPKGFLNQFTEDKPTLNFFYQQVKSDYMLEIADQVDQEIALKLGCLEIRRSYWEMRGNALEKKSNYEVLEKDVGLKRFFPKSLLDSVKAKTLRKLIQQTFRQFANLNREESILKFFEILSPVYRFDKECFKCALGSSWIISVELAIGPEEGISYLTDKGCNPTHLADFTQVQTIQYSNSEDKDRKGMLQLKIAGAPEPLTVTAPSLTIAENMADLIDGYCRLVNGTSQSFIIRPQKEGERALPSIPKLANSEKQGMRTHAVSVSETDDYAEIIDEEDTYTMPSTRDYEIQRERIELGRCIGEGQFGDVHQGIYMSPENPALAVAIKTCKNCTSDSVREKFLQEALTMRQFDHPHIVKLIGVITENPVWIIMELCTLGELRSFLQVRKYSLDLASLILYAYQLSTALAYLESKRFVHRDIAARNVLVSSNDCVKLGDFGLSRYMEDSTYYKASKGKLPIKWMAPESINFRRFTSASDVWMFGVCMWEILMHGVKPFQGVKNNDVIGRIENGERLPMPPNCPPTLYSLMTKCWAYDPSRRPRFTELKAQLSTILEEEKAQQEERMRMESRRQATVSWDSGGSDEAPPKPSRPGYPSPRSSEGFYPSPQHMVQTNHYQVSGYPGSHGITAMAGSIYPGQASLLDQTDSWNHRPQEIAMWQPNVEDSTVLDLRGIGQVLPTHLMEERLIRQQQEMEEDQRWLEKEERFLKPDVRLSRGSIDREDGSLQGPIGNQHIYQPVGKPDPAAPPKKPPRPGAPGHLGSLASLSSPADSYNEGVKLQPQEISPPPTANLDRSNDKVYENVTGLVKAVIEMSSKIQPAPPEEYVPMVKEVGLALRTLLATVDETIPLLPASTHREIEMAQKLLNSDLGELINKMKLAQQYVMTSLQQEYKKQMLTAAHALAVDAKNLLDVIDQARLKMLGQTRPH
Experiment [12] deals with Fibrinogen (Alexa647-labelled). Put plainly: Alexa647-fibrinogen binding to printed small molecules – biochemical, small-molecule microarray, 635/667 nm fluorescence, artefact control for SMM control-protein annotation, profiling panel (AID 1131).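 Note: z-score merges 667 nm fluorescence with per-spot signal-to-noise over triplicate slides.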 As to conditions: fibrinogen-A647 binding fluorescence, higher = more signal.
In experiment [13] the target is Follistatin (Homo sapiens) (UniProt P19883). As to the kind of experiment: FST protein binding to printed compounds – biochemical, small-molecule microarray, 635/667 nm fluorescence, primary screen (AID 1132). As to conditions: 635 nm fluorescence, higher = more signal.
Sequence of Follistatin (Homo sapiens) (P19883 whole entry, looked up): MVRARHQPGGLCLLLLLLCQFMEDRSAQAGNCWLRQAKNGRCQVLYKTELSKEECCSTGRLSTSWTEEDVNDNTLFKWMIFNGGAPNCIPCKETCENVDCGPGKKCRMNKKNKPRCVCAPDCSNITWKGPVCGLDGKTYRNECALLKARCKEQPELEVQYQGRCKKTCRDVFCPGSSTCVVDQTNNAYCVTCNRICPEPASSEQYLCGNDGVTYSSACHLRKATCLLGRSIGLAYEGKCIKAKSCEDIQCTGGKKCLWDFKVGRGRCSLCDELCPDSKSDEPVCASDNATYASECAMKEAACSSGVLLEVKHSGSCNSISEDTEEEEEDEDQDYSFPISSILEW
Experiment [14] concerns the target Fibroblast growth factor 2 (Homo sapiens) (UniProt P09038). Put plainly: basic fibroblast growth factor binding to printed compounds – biochemical, small-molecule microarray, 635/667 nm fluorescence, primary screen (AID 1133). As to conditions: FGF2, fluorescence 635/667, higher = more signal.
Experiment [15] is described as follows: JC-1 mitochondrial potential readout, lung cancer cells – cell-based, A549, JC-1 fluorescence, basal, 24 h, 100 nL, profiling panel (AID 1138).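 Note: A549 lung adenocarcinoma cells under basal conditions with no added stimulus; test concentration not given here.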 The conditions noted are these: higher = more signal.
For another experiment, the system named is Lefty1. As to the kind of experiment: Lefty1 protein binding to printed compounds – biochemical, small-molecule microarray, 635/667 nm fluorescence, primary screen (AID 1139). As to conditions: fluorescence 635/667, higher = more signal.
Experiment [16] has as its system wheat germ agglutinin (Triticum aestivum), Alexa647-labelled. As to the kind of experiment: Alexa647-WGA lectin binding to printed small molecules – biochemical, small-molecule microarray, 635/667 nm fluorescence, artefact control for SMM control-protein annotation, profiling panel (AID 1140).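 Note: score merges 667 nm feature emission with signal to noise over triplicate slides.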 The conditions noted are these: WGA-A647 binding, 635 nm fluorescence, higher = more signal.

Experiment [17] concerns the target Luciferin 4-monooxygenase (Photinus pyralis) (UniProt P08659). As to the kind of experiment: inhibition of purified Photinus pyralis luciferase – biochemical, luminescence, purified enzyme, 2006 set, primary screen (AID 1141).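 Note: cell-free assay with purified firefly luciferase at 100 ng per well in PBS; test concentration not given here.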 As to conditions: purified firefly luciferase, SteadyGlo luminescence, 30 min; higher = more signal, called active from +8 up or from −8 down.

Sequence of Luciferin 4-monooxygenase (Photinus pyralis) (P08659 whole entry, looked up): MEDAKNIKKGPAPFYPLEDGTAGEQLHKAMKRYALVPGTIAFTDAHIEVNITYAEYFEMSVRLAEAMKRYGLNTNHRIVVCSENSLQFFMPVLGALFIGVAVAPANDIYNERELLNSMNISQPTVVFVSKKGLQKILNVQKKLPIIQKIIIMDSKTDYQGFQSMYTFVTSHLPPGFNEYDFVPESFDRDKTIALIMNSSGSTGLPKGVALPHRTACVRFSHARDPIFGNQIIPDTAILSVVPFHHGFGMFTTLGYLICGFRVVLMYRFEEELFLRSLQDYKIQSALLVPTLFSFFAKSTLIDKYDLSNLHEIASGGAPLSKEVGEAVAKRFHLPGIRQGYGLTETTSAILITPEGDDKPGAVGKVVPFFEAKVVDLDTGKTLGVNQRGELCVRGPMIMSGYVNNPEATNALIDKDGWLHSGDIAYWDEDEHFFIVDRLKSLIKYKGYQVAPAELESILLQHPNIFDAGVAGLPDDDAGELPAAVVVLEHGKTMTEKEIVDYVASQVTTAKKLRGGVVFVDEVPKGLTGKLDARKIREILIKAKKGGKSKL
Sequence of Fibroblast growth factor 2 (Homo sapiens) (P09038 whole entry, looked up): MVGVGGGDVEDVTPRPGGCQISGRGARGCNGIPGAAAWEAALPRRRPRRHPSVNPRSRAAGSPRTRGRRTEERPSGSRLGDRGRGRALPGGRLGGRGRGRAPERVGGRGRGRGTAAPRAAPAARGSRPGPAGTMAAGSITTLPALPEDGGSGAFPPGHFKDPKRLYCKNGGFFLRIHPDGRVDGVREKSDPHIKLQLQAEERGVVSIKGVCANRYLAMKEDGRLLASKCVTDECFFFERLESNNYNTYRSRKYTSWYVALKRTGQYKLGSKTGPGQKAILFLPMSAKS

In the case of `Cc1ccc(S[C@]2(C(=O)NCC(C)C)CC(=O)N(C(C)C)[C@@H]2c2ccc(CO)cc2)cc1`, the composite z-score with Albumin (Bos taurus) is -0.283; in experiment [2], -0.255; in experiment [3] it was -0.163; in experiment [4], 0.747; in experiment [5] it was 0.301; in experiment [6], -0.311. The composite z-score in the experiment with Sam68 (KHDRBS1) was -0.749; in experiment [7] it was -0.589; in [8], -0.522; in experiment [9], -1.15; in experiment [10], 0.259; in experiment [11] it was -0.267. In addition, the composite z-score in experiment [12] is -1.48; in experiment [13] it was 0.259; in [14] it was 0.206; in the experiment on Lefty1, -0.477; in experiment [16] it was -1.76. The composite Z-score in [1] is 0.0333 (inactive). The z-score in experiment [15] is 0.69; in experiment [17], -0.204 (inactive).

Consider `CCCCC(=C=CC[C@H](O)c1cccc(OCCO)c1)CCO`, for which the composite z-score with Albumin (Bos taurus) was 0.15; in [2], -0.0699; in experiment [3], -0.162; in experiment [4], 0.681; in [5], 0.24; in experiment [6] it was 0.133. Also, the composite z-score was -0.319 with Sam68 (KHDRBS1); -0.361 in [7]; -0.245 in experiment [8]; 0.0233 in experiment [9]; -0.282 in experiment [10]; 0.44 in experiment [11]. Also, the composite z-score is -0.644 in [12]; 0.455 in [13]; 0.287 in experiment [14]; -0.103 in the experiment with Lefty1; -0.602 in [16]. Besides, the composite Z-score in experiment [1] was -0.434 (inactive). In addition, the values for the z-score in [15] and in experiment [17] were 1.97 and -0.835 (inactive), respectively.

With `CC(C)C[C@@H]1NC(=O)[C@@]23C(=O)N[C@@H](Cc4ccccc4)C2[C@H](C)[C@@]2(C)O[C@H]2C3/C=C/C/C=C\CNC(=O)[C@H](Cc2ccccc2)NC1=O` (stereo not given in full), the composite z-score with Albumin (Bos taurus) was 0.533; in experiment [2], -0.0881; in [3], -0.128; in experiment [4], 0.848; in experiment [5] it was 0.138; in [6] it was 0.379. In addition, the composite z-score with Sam68 (KHDRBS1) is 0.456; in experiment [7] it was -0.0794; in experiment [8] it was 0.313; in experiment [9], 2.15; in [10], 0.284; in experiment [11], -0.0582. Besides, the composite z-score in [12] amounted to 0.894; in experiment [13], 0.515; in experiment [14], 0.31; in the experiment with Lefty1, 0.321; in experiment [16] it was 0.994. Besides, in [1], the composite Z-score is 0.376 (inactive). For the same compound, the z-score was 1.22 in [15] and -0.755 (inactive) in experiment [17].

For the compound `CO[C@H]1O[C@H](CO)[C@@H](OC(=O)Nc2ccccc2)[C@H](OC(=O)Nc2ccccc2-c2ccccc2)[C@@H]1OC(=O)Nc1ccccc1-c1ccccc1`, the composite z-score in the experiment with Albumin (Bos taurus) is 0.903; in [2], 0.224; in [3] it was -0.094; in experiment [4] it was 0.419; in experiment [5], 1.9; in [6] it was 0.381. Moreover, the composite z-score is 1.3 in the experiment with Sam68 (KHDRBS1); -0.138 in [7]; 1.19 in experiment [8]; 2.82 in experiment [9]; 1.22 in experiment [10]; 1.11 in [11]. The composite z-score came to 0.976 in experiment [12]; 1.07 in experiment [13]; 0.478 in experiment [14]; 0.36 with Lefty1; 1.26 in [16]. The composite Z-score in [1] is -0.0038 (inactive). Also, the figures for the z-score in [15] and in experiment [17] were 0.458 and -1.24 (inactive), respectively.

Consider `COc1ccc([Si](C)(C)[C@@H]2[C@@H](CC(=O)N3CCC[C@H]3CO)O[C@]3(C(=O)N(Cc4ccc(I)cc4)c4ccccc43)[C@H]2C)cc1`, for which the composite z-score in the experiment with Albumin (Bos taurus) was -1.32; in experiment [2], -0.0328; in [3], -0.0707; in experiment [4] it was -0.0226; in experiment [5], 0.713; in experiment [6] it was 0.147. The composite z-score with Sam68 (KHDRBS1) came out at 1.32; in experiment [7], 1.06; in [8], 1.19; in experiment [9] it was 1.14; in experiment [10] it was 0.989; in [11], 0.178. For the same compound, the composite z-score in experiment [12] came to 0.584; in experiment [13], 1.34; in experiment [14], 1.56; with Lefty1, 1.12; in [16], 1.07. Besides, the composite Z-score in experiment [1] is -0.36 (inactive). Moreover, the z-score in [15] is 1.05; in experiment [17], -0.765 (inactive).

The values are drawn from PubChem BioAssay.
